13 molecules from PMC12864922, “TDP-43 directly inhibits mRNA accumulation in neurites through modulation of mRNA stability” can be followed below.

The chains are these.
B1: ENSMUSG00000022095.41|Fam160b2|101:105 (ssRNA)
RNA: GGGAGUUCUACAGUCCGACGAUCGCUUCGAUAUCCGCAUGCUAUGAGGUUUCAAGGAGGUGCUGGCUCCUAAGGCAGUGGUAUUCUUGGAGCCUUUUAGAGGAGCUAGAGGAUGGCCAGUGAGCGCCUAGAUGCUGCCCUGCAACACAUGCGUGACUAUCUCUGCUAUAUUGUGACCAGGGCCACAACAUGAGACAACUCCAGGGGCCAGGGAGAUGAACUGCUGUCUUUGAGGCUGGCUAAAAAAACAAUCCAGUCCAGAGAGAUGGGGAGGGGGGGAGCAAGAACCCUGUCUGUUACAUUACUCUUGCGGUCGCACUAGUGUGGAAUUCUCGGGUGUCAAGG
B2: ENSMUSG00000031028.396|Tub|202:206 (ssRNA)
RNA: GGGAGUUCUACAGUCCGACGAUCGCUUCGAUAUCCGCAUGCUAUUGACCACUGGCGCUGUGAACACAGGCUAAUGGACUUCAGAUACCAGGGCCCCGGGAUCACCUGGGUUAGCCUCUCCCACAGGAAGAUCCCUUACCCCUCAUCCCCUCUUCUUUUUGGUCCUUGGCUGGGUAGCAAAUUGGUGAGAAGAGCAGCCUAGUCUGUAAGAGUGCAGGGCAGCUGGAACCUUAGGCAGCUCCUCUCAUACCUACCGGCUCCACACCCUAACACUCUCCACCCUCUGCUCCAAACCAGUUCUUCUCUCUUGCGGUCGCACUAGUGUGGAAUUCUCGGGUGUCAAGG
B3: ENSMUSG00000028439.151|Fam219a (ssRNA)
RNA: GGGAGUUCUACAGUCCGACGAUCGCUUCGAUAUCCGCAUGCUAAAGGCUGGCCUCCUGUGCCCCAUUGCCAUUUCACCCUAGCUCAAAGUCCAGGAGCCAGGCUUCCAGAAAGGCUCUUCAAGAGCAAGCUUAAGGAAAUACAGUGAGCCAAGUGGCUGUAUGAUAUGGUAUGGUAUGGUAUGGUAUGGUAUGGUAUGGUAUGCACAUGUGUGUGCAUGUGUGUGUGCCUGUGUGUGUGCGUGUGCGUGUGUGUAUGUGUGUGCGUGUGUGUGUGUGUGUGUUGUACCCGAGUGUGUGUUGAGCUCUUGCGGUCGCACUAGUGUGGAAUUCUCGGGUGUCAAGG
B4: ENSMUSG00000028439.136|Fam219a (ssRNA)
RNA: GGGAGUUCUACAGUCCGACGAUCGCUUCGAUAUCCGCAUGCUAAACCAGUGCAUCUGUCUCUCUGCCUCAUCCCCACACCGCCCUGCCACCCCCAGUCUUCUGUCUAUUGGUUCCAGGCUGGAAGCAAGAGAUAAGGCUGGCCUCCUGUGCCCCAUUGCCAUUUCACCCUAGCUCAAAGUCCAGGAGCCAGGCUUCCAGAAAGGCUCUUCAAGAGCAAGCUUAAGGAAAUACAGUGAGCCAAGUGGCUGUAUGAUAUGGUAUGGUAUGGUAUGGUAUGGUAUGGUAUGGUAUGCACAUGUGUGCUCUUGCGGUCGCACUAGUGUGGAAUUCUCGGGUGUCAAGG
B5: ENSMUSG00000028439.149|Fam219a (ssRNA)
RNA: GGGAGUUCUACAGUCCGACGAUCGCUUCGAUAUCCGCAUGCUAGAAGCAAGAGAUAAGGCUGGCCUCCUGUGCCCCAUUGCCAUUUCACCCUAGCUCAAAGUCCAGGAGCCAGGCUUCCAGAAAGGCUCUUCAAGAGCAAGCUUAAGGAAAUACAGUGAGCCAAGUGGCUGUAUGAUAUGGUAUGGUAUGGUAUGGUAUGGUAUGGUAUGGUAUGCACAUGUGUGUGCAUGUGUGUGUGCCUGUGUGUGUGCGUGUGCGUGUGUGUAUGUGUGUGCGUGUGUGUGUGUGUGUGUUGUACCCGACUCUUGCGGUCGCACUAGUGUGGAAUUCUCGGGUGUCAAGG
B6: ENSMUSG00000028439.150|Fam219a (ssRNA)
RNA: GGGAGUUCUACAGUCCGACGAUCGCUUCGAUAUCCGCAUGCUAAGAGAUAAGGCUGGCCUCCUGUGCCCCAUUGCCAUUUCACCCUAGCUCAAAGUCCAGGAGCCAGGCUUCCAGAAAGGCUCUUCAAGAGCAAGCUUAAGGAAAUACAGUGAGCCAAGUGGCUGUAUGAUAUGGUAUGGUAUGGUAUGGUAUGGUAUGGUAUGGUAUGCACAUGUGUGUGCAUGUGUGUGUGCCUGUGUGUGUGCGUGUGCGUGUGUGUAUGUGUGUGCGUGUGUGUGUGUGUGUGUUGUACCCGAGUGUGUCUCUUGCGGUCGCACUAGUGUGGAAUUCUCGGGUGUCAAGG
B7: ENSMUSG00000028439.152|Fam219a (ssRNA)
RNA: GGGAGUUCUACAGUCCGACGAUCGCUUCGAUAUCCGCAUGCUAGGCCUCCUGUGCCCCAUUGCCAUUUCACCCUAGCUCAAAGUCCAGGAGCCAGGCUUCCAGAAAGGCUCUUCAAGAGCAAGCUUAAGGAAAUACAGUGAGCCAAGUGGCUGUAUGAUAUGGUAUGGUAUGGUAUGGUAUGGUAUGGUAUGGUAUGCACAUGUGUGUGCAUGUGUGUGUGCCUGUGUGUGUGCGUGUGCGUGUGUGUAUGUGUGUGCGUGUGUGUGUGUGUGUGUUGUACCCGAGUGUGUGUUGAGCCUAUCCUCUUGCGGUCGCACUAGUGUGGAAUUCUCGGGUGUCAAGG
B8: ENSMUSG00000028439.148|Fam219a|134:138;144:178;183:190;193:202;205:214;216:220;222:238;240:257 (ssRNA)
RNA: GGGAGUUCUACAGUCCGACGAUCGCUUCGAUAUCCGCAUGCUAAGGCUGGAAGCAAGAGAUAAGGCUGGCCUCCUGUGCCCCAUUGCCAUUUCACCCUAGCUCAAAGUCCAGGAGCCAGGCUUCCAGAAAGGCUCUUCAAGAGCAAGCUUAAGGAAAUACAGUGAGCCAAGUGGCUCAUACAUAUGCAUACCAUACCAUACCAUACCAUACCAUACCAUACCACAACACACACCAACACACACACCCACACACACACCCACACCCACACACAUACACACACCCACACACACACACACACAUGUCUCUUGCGGUCGCACUAGUGUGGAAUUCUCGGGUGUCAAGG
B9: ENSMUSG00000061578.707|Ksr2|13:17 (ssRNA)
RNA: GGGAGUUCUACAGUCCGACGAUCGCUUCGAUAUCCGCAUGCUACCUGUAGUCUCUACACACAUCUUCUUCUAAGACCACUAAUAACACCGCCUUUCUCCUUGAUCCGGGCCUCAGACCUCUUCAGAGAUUCUUUCUCUGAAUGUACGUGGGGGACUCCAACAGAUGUUGGGAGAAGACUCAAUAUGAGCAUACGGGGUCAUUGUUCAAUCCUGUAUCAAGACCUUGGAGUUGUCUAAGGCUGUGGGUUUUAAAUACCUGCUGCAGGCCUCCCAUCUCUGGCUCUUUGUUUCCACUCUGGCCCACUCUUGCGGUCGCACUAGUGUGGAAUUCUCGGGUGUCAAGG
B10: ENSMUSG00000061578.929|Ksr2|22:26 (ssRNA)
RNA: GGGAGUUCUACAGUCCGACGAUCGCUUCGAUAUCCGCAUGCUACAAGGGUGUUUAGAGUAGGCACACACGAAGUAUCAAUAAGGUUAUUGAGAUGAGGAUUUAGAAAGAUCCAUGUAUAAAAGGUCUAGAAGGAUGAAGAUCUAAAACAAGAAGACUGCAUGUUAACGCUCCUGCCACUGUUGCCCCUUCCUUUACCCUUGGCAGACAUUGCUAAUCAAUCUCAGCACAGUUUCCAACCACAGUCAUAGAACAUUUGCCACAAAGGCCCUGGAUGUGACUAUAUGUGCUGAGAAGGGAAGGUACUCUUGCGGUCGCACUAGUGUGGAAUUCUCGGGUGUCAAGG
B11: ENSMUSG00000028439.103|Fam219a (ssRNA)
RNA: GGGAGUUCUACAGUCCGACGAUCGCUUCGAUAUCCGCAUGCUAAUACCUAUUUGUGUUUUCCCCUCAUCUCCAGAUGGGAAGCCUGGCAGCGCUGUCCAAAGGGAUACUGUCUCUCCAUUAGAUAACUCCUUCCACUGUCUCCCUCCCCCGCUUUCUUACUUUCUGAGGGUUGGGAAGGUAAGAUGGGCCUUAGAGAGAAGCCAGGUUUGGGGAUGGUAUGACCUGUUCUCACCGGUCUCUAACCAGUGCAUCUGUCUCUCUGCCUCAUCCCCACACCGCCCUGCCACCCCCAGUCUUCUGUCCUCUUGCGGUCGCACUAGUGUGGAAUUCUCGGGUGUCAAGG
B12: ENSMUSG00000028439.89|Fam219a|94:98 (ssRNA)
RNA: GGGAGUUCUACAGUCCGACGAUCGCUUCGAUAUCCGCAUGCUAGGGUUUUGAGAAGAAAAGGAUCCAAGCAAUGGGGGCAGUUCUCACACCUCAGAGCCCCUCUCCCCAAACCCUGUGCCAGCCCAUAUACCUAUUACACAUUUCCCCUCAUCUCCAGAUGGGAAGCCUGGCAGCGCUGUCCAAAGGGAUACUGUCUCUCCAUUAGAUAACUCCUUCCACUGUCUCCCUCCCCCGCUUUCUUACUUUCUGAGGGUUGGGAAGGUAAGAUGGGCCUUAGAGAGAAGCCAGGUUUGGGGAUGGUACUCUUGCGGUCGCACUAGUGUGGAAUUCUCGGGUGUCAAGG
B13: ENSMUSG00000029636.86|Wasf3 (ssRNA)
RNA: GGGAGUUCUACAGUCCGACGAUCGCUUCGAUAUCCGCAUGCUAUUCCUGUUUCUUCCCUUUGCAAAUUGAAUUCCAGGUAGAUAUGGUUGUAGAGGGGAAAGUUUAACAAAUCAGAAUGAAAUGUUUGUCUGUUUGCACACUGGGCCUGGUGGCCUCCAAGGAAAUGUGUACGAUCGUUUGCUUUCUCUAUCUUGGCGCUUGCAACCGAGAGCGGCCAUUUUUAUGAGGGGAGCCCUGUGGGUACUCAUGUGGAAAGUGCCCACUGACUUUGGCAGAUGGAGUUCACUUUCAUGGCUAGCCCUCUCUUGCGGUCGCACUAGUGUGGAAUUCUCGGGUGUCAAGG

The full ranking holds about 9,900 sequences; the median of “r (bound/input frequency ratio)” is about 0.7, and the highest 2% start at about 6.5. This excerpt belongs to a sample that is enriched for the highest values.

Sequence of TDP-43 (Q13148 whole entry): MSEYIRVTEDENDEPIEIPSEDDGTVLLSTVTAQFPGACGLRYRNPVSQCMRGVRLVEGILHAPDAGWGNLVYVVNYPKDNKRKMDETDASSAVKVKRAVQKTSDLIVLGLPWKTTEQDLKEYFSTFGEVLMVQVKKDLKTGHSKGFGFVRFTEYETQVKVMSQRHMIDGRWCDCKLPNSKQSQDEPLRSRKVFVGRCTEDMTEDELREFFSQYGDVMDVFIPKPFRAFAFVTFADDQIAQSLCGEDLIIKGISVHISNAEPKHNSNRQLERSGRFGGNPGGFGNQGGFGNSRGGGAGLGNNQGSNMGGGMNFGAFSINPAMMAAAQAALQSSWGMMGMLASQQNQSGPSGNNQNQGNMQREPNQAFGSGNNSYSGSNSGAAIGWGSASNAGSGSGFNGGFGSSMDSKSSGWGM

The assay concerns the target TDP-43 (Homo sapiens, UniProt Q13148 1-414). Put plainly: RNA Bind-n-Seq with designed 260-mer pool; 25 mM Tris-HCl, 150 mM KCl, 3 mM MgCl2, BSA (printed 500 mg/mL), 20 units/mL SUPERase IN; pH not stated; 500 nM RNA pool, 1 h, 4 C; TDP-43 5, 50, 500 nM; high values mean tight binding. Conditions: protein: recombinant; tags: SBP (GST cleaved off with PreScission; pGEX-GST-SBP). Summed up:
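Recombinant SBP-tagged TDP-43 at 5, 50 or 500 nM was captured on streptavidin beads, then incubated 1 h at 4 °C with 500 nM of an in vitro-transcribed 260-nt 3′ UTR oligo pool in 25 mM Tris-HCl, 150 mM KCl, 3 mM MgCl2, BSA and SUPERase IN. Bound RNA was washed, eluted with biotin, reverse transcribed, PCR-amplified and sequenced. Binding is R, each oligo's mapped-read-normalized abundance in the bound sample divided by its abundance in input. Duplicates used two independent protein batches.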
As to B1, the binding signal is 1 R (bound/input frequency ratio). Consider B2, for which the binding signal was 1.04 R (bound/input frequency ratio).

Turning to B3, the binding signal is 6.07 R (bound/input frequency ratio). For B4 the value was 1.84 R (bound/input frequency ratio); for B5, 6.67 R (bound/input frequency ratio); for B6, 7.17 R (bound/input frequency ratio). To B7 belongs 7.8 R (bound/input frequency ratio); to B8, 4.64 R (bound/input frequency ratio). In the case of B9, the binding signal is 0.284 R (bound/input frequency ratio). For B10 the value was 1.18 R (bound/input frequency ratio); for B11, 0.421 R (bound/input frequency ratio). To B12 belongs 0.538 R (bound/input frequency ratio); to B13, 3.02 R (bound/input frequency ratio).
